Compound activity from PubChem.
In the library only some 32% were active in any assay of this set; here they are far more common.
CYP2C9 act: increases human cytochrome P450 2C9 activity; P11712; recombinant CYP2C9, luciferin-H conversion, luminescence; active compounds read high; factor 1 = untreated enzyme, 0 = blocked; activation factor at 5 µM; 1.4% of 96,000 active; AID 1024;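 active = activation factor of 2 or more for CYP2C9 at a 5 µM dose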;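 note: 0 = sulfaphenazole-blocked wells and 1 = vehicle-only wells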
Target sequence (P11712 whole entry, looked up): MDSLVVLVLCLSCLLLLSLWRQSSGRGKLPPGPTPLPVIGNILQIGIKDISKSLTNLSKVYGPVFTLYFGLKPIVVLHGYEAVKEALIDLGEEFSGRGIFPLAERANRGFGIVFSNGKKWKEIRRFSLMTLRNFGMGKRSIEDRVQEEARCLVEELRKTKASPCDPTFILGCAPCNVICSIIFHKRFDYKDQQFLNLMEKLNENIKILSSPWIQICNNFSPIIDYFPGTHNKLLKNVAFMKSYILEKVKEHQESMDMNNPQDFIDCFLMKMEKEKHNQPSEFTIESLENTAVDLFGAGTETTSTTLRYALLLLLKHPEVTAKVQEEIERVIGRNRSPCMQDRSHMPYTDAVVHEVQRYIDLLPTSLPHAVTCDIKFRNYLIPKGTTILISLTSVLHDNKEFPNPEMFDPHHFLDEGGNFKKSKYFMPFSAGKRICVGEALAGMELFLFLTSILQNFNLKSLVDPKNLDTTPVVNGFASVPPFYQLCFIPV
CYP2C19 activ: activators of human cytochrome P450 2C19; recombinant CYP2C19, luciferin-H EGE luminescence; active compounds read high; 0 = fully inhibited enzyme, 1 = untreated enzyme; activation factor at 5 µM; AID 1025; 96,000 tested, under 10 active; P33261;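 active = activation factor of at least 2 at 5 µM in the primary screen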;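 note: 0 = wells with 2.5 mM tranylcypromine and 1 = vehicle-only wells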
CYP2C19 inh: blocks human cytochrome P450 2C19; inhibition, % at 5 µM; AID 778; 21% of 96,000 active; CYP2C19 Supersomes, luciferin-H EGE luminescence, 30 min;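 active = CYP2C19 inhibition above a set limit at 5 µM in the primary screen, cut at about 50% in these data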;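 note: plate controls were negative control wells for no effect and 2.5 mM tranylcypromine positive control for full effect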
CYP2C9 inhib: inhibitors of human CYP2C9; P11712; CYP2C9 Supersomes, luciferin-H conversion, luminescence; inhibition, % at 5 µM; 20% of 96,000 active; AID 777;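 active = blocking of liver enzyme CYP2C9 beyond about 50% at 5 µM, limit read from the data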
PostGolgi ctrl: inhibits growth of the yeast control strain; AID 738; efflux-deficient yeast background strain, growth absorbance A615, 16 h; 5% of 98,000 active; inhibition, % at 10 µM
PostGolgi yeast: growth inhibition of a yeast mutant, post-Golgi transport screen; post-Golgi transport phenotypic cell assay; inhibition, % at 10 µM; 0.9% of 98,000 active; AID 739;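 note: yeast cells grown in 1536-well plates; yeast grown about 18 h at 30C before absorbance read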
* hit, by the source's call; . = no result shown. Cut-off read from the data, not from the text of the source, unless noted: active = inhibition above about 30%; inactive = the rest.

SMILES	CYP2C9 act	CYP2C19 activ	CYP2C19 inh	CYP2C9 inhib	PostGolgi ctrl	PostGolgi yeast
CC1CCC(Nc2nnnn2-c2ccccc2)CC1 (configuration not stated)	1.1	1.1	-7	-11	4	2
Cc1cccc(N2CCN(C(=O)CSCc3c(C)noc3C)CC2)c1C	0.7	0.9	8	33	10	5
COc1cccc(COc2ccccc2C2Nc3ccc(Br)cc3C(=O)N2NC(=O)c2ccncc2)c1 (configuration not stated)	0.2	0.3	69*	85*	24	-9
Cc1ccc(S(=O)(=O)N2CCN(CC(=O)NC3CCCc4ccccc43)CC2)c(C)c1 (configuration not stated)	1	0.5	52*	-4	33*	0
O=C(CN1C(=O)NC2(CCCCCCC2)C1=O)N1CCc2ccccc2C1	0.9	0.9	6	9	30	1
C=C(C)Cn1c(SCC#N)nc2ccccc2c1=O	0.6	0.5	47	45	4	12
COc1ccccc1NC(=O)c1cc(Cl)ccc1NC(=O)c1ccco1	1	1.1	-9	1	3	-4
Cc1ccc2c(c1)CCCN2C(=O)c1c(C)noc1C	0.6	0.5	47	35	11	-15
O=C1C=C(NCc2ccco2)CCC1	1	1	4	-2	16	8
COc1cccc(CN(C)C(=O)c2ccc3nccnc3c2)c1	0.9	0.2	78*	12	-6	-2
Cc1noc(C)c1CN1C(=O)NC2(CCc3ccccc3C2)C1=O (configuration not stated)	.	.	.	.	0	0
CCCn1c(SCC(=O)N2CCN(c3ccccc3)CC2)nc2ccccc2c1=O	0.1	0	97*	93*	51*	1
O=C(OCCN=C1NS(=O)(=O)c2ccccc21)C1CC(=O)N(c2ccc(Cl)cc2)C1 (configuration not stated)	0.4	0.6	44	63*	-9	-4
CC1CCCC(C)N1C(=O)c1cc(-c2cccs2)on1 (configuration not stated)	.	.	.	.	13	4
C/C(CC(=O)Nc1cc(Cl)ccc1Cl)=N\NC(N)=S	0.9	0.8	18	9	4	5
CCc1cc2c(=O)c(-c3cnn(-c4ccccc4)c3)coc2c(CN2CCOCC2)c1O	0.3	0.8	22	74*	4	2
S=C(c1ccccc1)N(c1ccccc1)c1ccccc1	0.7	0.1	94*	31	8	0
Cc1c(C(=O)N2CCOCC2)sc2ncn(CC(=O)N3CCC(C)CC3)c(=O)c12	1	1	0	-1	-8	-9
Cc1ccc(Cl)cc1N1CCN(Cc2nnnn2C2CCCCC2)CC1	0.4	0.6	44	58*	58*	5
CN(CC(=O)N1CC=C(c2ccccc2)CC1)S(=O)(=O)c1cnc[nH]1	0	0	95*	99*	20	-1
COc1cc2c(cc1NC(=O)CN(C)Cc1nc3ccccc3c(=O)[nH]1)oc1ccccc12	0.8	1.1	-14	22	59*	-6
CC(C)OCCCNC(=O)Cn1nc(-c2ccccc2)ccc1=O	1.1	1.1	-15	-8	7	-1
O=C(Nc1nc2c(s1)CCCC2)c1ccc(Br)s1	0.6	0.9	6	38	29	8
O=C(NCC1CCCO1)c1ccc2c(=O)n(CC3CCCO3)c(=S)[nH]c2c1 (configuration not stated)	0.9	1	1	8	-3	-6
c1ccc(-n2ncc3c(NCCN4CCOCC4)ncnc32)cc1	0.5	0.7	29	52*	12	0
SMILES	CYP2C9 act	CYP2C19 activ	CYP2C19 inh	CYP2C9 inhib	PostGolgi ctrl	PostGolgi yeast
COc1ccc2c(c1)[nH]c1c(=O)n(CCCn3ccnc3)cnc12	0.4	0.6	42	64*	6	9
CCOC(=O)c1[nH]c(COC(=O)C2CC(=O)N(Cc3ccccc3)C2)c(C(=O)OCC)c1C (configuration not stated)	0.4	0.6	39	60*	8	-2
CC(C)=CC(=O)OCC(=O)Nc1nc(C)c(Cl)cc1Cl	0.6	0.2	83*	42	-4	-1
CCCc1cc(SCC(=O)Nc2c(C)n(C)n(-c3ccccc3)c2=O)n2c(nc3ccccc32)c1C#N	0.9	1.2	-16	10	-2	-17
c1ccc(CN2CCN(c3nc(NCc4ccco4)c4ccccc4n3)CC2)cc1	0.3	0.5	51*	66*	0	-4
COCC(=O)Nc1ccccc1C#N	1	1	4	-5	-4	7
CN(C)c1ccc(/C=N/NC(=O)CN(c2cccc(Cl)c2)S(C)(=O)=O)cc1Br	0.5	0.7	26	51*	-4	22
CCOc1ccc(-n2nnc3c(=O)n(CC(=O)c4ccccc4)cnc32)cc1	0.8	1	2	15	.	.
